Laboratory results published in PubChem BioAssay AID1159580 (chemical genetic matrix, 2015).
Out of some 5,500 compounds screened, about 2,000 (36%) were called active. Another 18% or so got no clear call; they are omitted. No stated cut-off is given here; in the data, active means normalized growth mostly below about 0.91 (no sharp cut-off); inconclusive means no clear call, values can overlap the other calls; inactive means mostly above about 0.92. This is one part of the list.

Assay: chemical genetic growth profiling, strain panel (AID 1159580);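 further: tested at 20 µM; growth read once vehicle control cultures reached saturation at 30 °C; 1 = growth at the plate median or of vehicle wells; lower values mean less growth of the strain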
Conditions: growth OD

Measured: normalized growth

O=C(O)c1cc(=O)c2cccc(O)c2[nH]1
inactive: S. cerevisiae deletion strains, locus YJR075W, strain HOC1, active compounds read low 0.974 | S. cerevisiae deletion strains, locus YKL009W, strain mrt4, active compounds read low 0.965 | S. cerevisiae deletion strains, locus YKL068W, active compounds read low 0.976 | S. cerevisiae deletion strains, locus YKL085W, strain MDH1 (second series), active compounds read low 0.964 | S. cerevisiae deletion strains, locus YKL085W, strain MDH1, active compounds read low 0.964 | S. cerevisiae deletion strains, locus YKL160W, strain elf1, active compounds read low 1.05 | S. cerevisiae deletion strains, locus YKL190W, strain CNB1, active compounds read low 0.982 | S. cerevisiae deletion strains, locus YKR001C, strain vps1, active compounds read low 1 | S. cerevisiae deletion strains, locus YKR026C, strain gcn3, active compounds read low 1.01 | S. cerevisiae deletion strains, locus YKR091W, strain srl3, active compounds read low 1.01 | S. cerevisiae deletion strains, locus YLL001W, strain dnm1, active compounds read low 1.02 | S. cerevisiae deletion strains, locus YLL026W, active compounds read low 1.02 | S. cerevisiae deletion strains, locus YLL041C, strain sdh2, active compounds read low 1 | S. cerevisiae deletion strains, locus YLR027C, strain aat2, active compounds read low 0.996 | S. cerevisiae deletion strains, locus YLR039C, strain RIC1, active compounds read low 0.968 | S. cerevisiae deletion strains, locus YLR058C, strain SHM2, active compounds read low 0.987 | S. cerevisiae deletion strains, locus YLR102C, strain apc9, active compounds read low 0.979 | S. cerevisiae deletion strains, locus YLR113W, strain HOG1, active compounds read low 0.99 | S. cerevisiae deletion strains, locus YLR221C, strain rsa3, active compounds read low 0.995 | S. cerevisiae deletion strains, locus YLR258W, strain gsy2, active compounds read low 1.03 | S. cerevisiae deletion strains, locus YLR262C, strain YPT6 (second series), active compounds read low 1.01 | S. cerevisiae deletion strains, locus YLR262C, strain YPT6, active compounds read low 0.971 | S. cerevisiae deletion strains, locus YLR268W, strain sec22, active compounds read low 0.916 | S. cerevisiae deletion strains, locus YLR320W, strain mms22, active compounds read low 1.01 | S. cerevisiae deletion strains, locus YLR330W, strain CHS5, active compounds read low 0.991 | S. cerevisiae deletion strains, locus YLR342W, strain FKS1 (second series), active compounds read low 1.08 | S. cerevisiae deletion strains, locus YLR342W, strain FKS1, active compounds read low 1.02 | S. cerevisiae deletion strains, locus YLR357W, strain rsc2, active compounds read low 1.05 | S. cerevisiae deletion strains, locus YLR370C, strain arc18, active compounds read low 1.04 | S. cerevisiae deletion strains, locus YLR371W, strain rom2, active compounds read low 0.98 | S. cerevisiae deletion strains, locus YLR384C, strain iki3, active compounds read low 1.02 | S. cerevisiae deletion strains, locus YLR418C, strain cdc73, active compounds read low 1.03 | S. cerevisiae deletion strains, locus YML016C, strain PPZ1, active compounds read low 1 | S. cerevisiae deletion strains, locus YML032C, strain rad52, active compounds read low 0.961 | S. cerevisiae deletion strains, locus YML120C, strain ndi1, active compounds read low 1.01 | S. cerevisiae deletion strains, locus YML124C, strain tub3, active compounds read low 0.977 | S. cerevisiae deletion strains, locus YMR058W, strain fet3, active compounds read low 1.02 | S. cerevisiae deletion strains, locus YMR078C, strain ctf18, active compounds read low 0.991 | S. cerevisiae deletion strains, locus YMR125W, strain sto1, active compounds read low 1.02 | S. cerevisiae deletion strains, locus YMR129W, active compounds read low 1.02 | S. cerevisiae deletion strains, locus YMR205C, strain PFK2, active compounds read low 1.02 | S. cerevisiae deletion strains, locus YMR223W, strain ubp8, active compounds read low 1.03 | S. cerevisiae deletion strains, locus YMR231W, strain pep5, active compounds read low 1.01 | S. cerevisiae deletion strains, locus YMR263W, strain SAP30, active compounds read low 0.975 | S. cerevisiae deletion strains, locus YMR307W, strain GAS1, active compounds read low 1.09 | S. cerevisiae deletion strains, locus YNL067W, strain RPL9B, active compounds read low 0.967 | S. cerevisiae deletion strains, locus YNL071W, strain lat1, active compounds read low 1.02 | S. cerevisiae deletion strains, locus YNL128W, strain TEP1, active compounds read low 0.983 | S. cerevisiae deletion strains, locus YNL153C, strain GIM3, active compounds read low 0.97 | S. cerevisiae deletion strains, locus YNL183C, strain NPR1, active compounds read low 0.917 | S. cerevisiae deletion strains, locus YNL209W, strain ssb2, active compounds read low 0.999 | S. cerevisiae deletion strains, locus YNL233W, strain BNI4, active compounds read low 0.97 | S. cerevisiae deletion strains, locus YNL248C, strain rpa49, active compounds read low 1.03 | S. cerevisiae deletion strains, locus YNL250W, strain rad50, active compounds read low 0.967 | S. cerevisiae deletion strains, locus YNL271C, strain bni1, active compounds read low 0.976 | S. cerevisiae deletion strains, locus YNL298W, strain CLA4, active compounds read low 0.987 | S. cerevisiae deletion strains, locus YNL307C, strain MCK1, active compounds read low 0.981 | S. cerevisiae deletion strains, locus YNL322C, strain KRE1 (second series), active compounds read low 1.03 | S. cerevisiae deletion strains, locus YNL322C, strain KRE1, active compounds read low 0.984 | S. cerevisiae deletion strains, locus YNR049C, strain mso1, active compounds read low 1.02 | S. cerevisiae deletion strains, locus YNR052C, strain pop2, active compounds read low 1 | S. cerevisiae deletion strains, locus YOL006C, strain TOP1, active compounds read low 1.02 | S. cerevisiae deletion strains, locus YOL012C, strain htz1 0.728 | S. cerevisiae deletion strains, locus YOL147C, strain pex11, active compounds read low 0.985 | S. cerevisiae deletion strains, locus YOR001W, strain rrp6, active compounds read low 0.956 | S. cerevisiae deletion strains, locus YOR061W, strain CKA2, active compounds read low 0.992 | S. cerevisiae deletion strains, locus YOR069W, strain VPS5, active compounds read low 0.991 | S. cerevisiae deletion strains, locus YOR070C, strain gyp1, active compounds read low 1.02 | S. cerevisiae deletion strains, locus YOR080W, strain dia2, active compounds read low 1.01 | S. cerevisiae deletion strains, locus YOR083W, strain WHI5, active compounds read low 1.05 | S. cerevisiae deletion strains, locus YOR106W, strain vam3, active compounds read low 1.03 | S. cerevisiae deletion strains, locus YOR136W, strain idh2, active compounds read low 0.99 | S. cerevisiae deletion strains, locus YOR144C, strain elg1, active compounds read low 0.99 | S. cerevisiae deletion strains, locus YOR184W, strain ser1, active compounds read low 0.972 | S. cerevisiae deletion strains, locus YOR231W, strain MKK1, active compounds read low 0.982 | S. cerevisiae deletion strains, locus YOR265W, strain rbl2, active compounds read low 1.01 | S. cerevisiae deletion strains, locus YOR270C, strain vph1, active compounds read low 0.995 | S. cerevisiae deletion strains, locus YOR290C, strain snf2, active compounds read low 1.06 | S. cerevisiae deletion strains, locus YOR316C, strain cot1, active compounds read low 0.966 | S. cerevisiae deletion strains, locus YPL051W, strain arl3, active compounds read low 1.04 | S. cerevisiae deletion strains, locus YPL055C, strain LGE1, active compounds read low 0.951 | S. cerevisiae deletion strains, locus YPL078C, strain atp4, active compounds read low 1.04 | S. cerevisiae deletion strains, locus YPL106C, strain sse1, active compounds read low 1.03 | S. cerevisiae deletion strains, locus YPL240C, strain hsp82, active compounds read low 1.01 | S. cerevisiae deletion strains, locus YPL241C, strain CIN2, active compounds read low 0.982 | S. cerevisiae deletion strains, locus YPL256C, strain CLN2, active compounds read low 0.965 | S. cerevisiae deletion strains, locus YPR119W, strain clb2, active compounds read low 0.987 | S. cerevisiae deletion strains, locus YPR141C, strain kar3, active compounds read low 0.97 | S. cerevisiae deletion strains, locus YPR163C, strain tif3, active compounds read low 0.989 | S. cerevisiae deletion strains, locus YPR167C, strain met16, active compounds read low 0.973 | S. cerevisiae deletion strains, strain wtn01, active compounds read low 0.995 | S. cerevisiae strains, strain wild type, active compounds read low 1
